# Assay results: PubChem BioAssay (EPA / NIEHS)
# Records with an inconclusive call do not appear. The source made the active and inactive calls. Rule for the calls: active = hit-call score of the fitted dose curve at least 0.9, where 1 is the maximum; inconclusive = response in the unintended direction; inactive = score below 0.9.
# Columns and labels:
# [1] = target: human Vasopressin 1A Receptor (V1A), AVPR1A (gene 552) (UniProt P37288); experiment: NVS_GPCR_hV1A: NovaScreen (NVS) G Protein-Coupled Receptor Assay for human Vasopressin 1A Receptor (V1A) (AID 2283284)
# human Vasopressin 1A Receptor (V1A), AVPR1A (gene 552), sequence (P37288 whole entry, looked up): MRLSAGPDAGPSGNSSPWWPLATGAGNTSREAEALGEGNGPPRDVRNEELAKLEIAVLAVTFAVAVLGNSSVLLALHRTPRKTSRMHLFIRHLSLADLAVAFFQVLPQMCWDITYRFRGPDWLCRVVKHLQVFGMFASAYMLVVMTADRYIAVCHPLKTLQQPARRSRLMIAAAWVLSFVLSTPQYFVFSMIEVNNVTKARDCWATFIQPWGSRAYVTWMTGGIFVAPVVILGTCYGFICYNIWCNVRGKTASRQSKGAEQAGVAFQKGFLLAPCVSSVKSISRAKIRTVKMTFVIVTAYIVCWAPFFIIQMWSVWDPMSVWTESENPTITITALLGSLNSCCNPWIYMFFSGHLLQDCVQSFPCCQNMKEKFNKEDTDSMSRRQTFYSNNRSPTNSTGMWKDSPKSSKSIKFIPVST
# Outline: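 Cell-free radioligand displacement on human platelet preparations, 1.5 h incubation, filter-based scintillation counting. Chemicals first tested in duplicate at 25 uM; actives then run in concentration-response up to 50 uM, loss of signal fitted against DMSO.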
# [2] = target: rat Adrenergic, Alpha 1, Non-selective Receptor (Adra1), Adra1a (gene 29412) (UniProt P43140); experiment: NVS_GPCR_rAdra1_NonSelective: NovaScreen (NVS) G Protein-Coupled Receptor Assay for rat Adrenergic, Alpha 1, Non-selective Receptor (Adra1) (AID 2283289)
# rat Adrenergic, Alpha 1, Non-selective Receptor (Adra1), Adra1a (gene 29412), sequence (P43140 whole entry, looked up): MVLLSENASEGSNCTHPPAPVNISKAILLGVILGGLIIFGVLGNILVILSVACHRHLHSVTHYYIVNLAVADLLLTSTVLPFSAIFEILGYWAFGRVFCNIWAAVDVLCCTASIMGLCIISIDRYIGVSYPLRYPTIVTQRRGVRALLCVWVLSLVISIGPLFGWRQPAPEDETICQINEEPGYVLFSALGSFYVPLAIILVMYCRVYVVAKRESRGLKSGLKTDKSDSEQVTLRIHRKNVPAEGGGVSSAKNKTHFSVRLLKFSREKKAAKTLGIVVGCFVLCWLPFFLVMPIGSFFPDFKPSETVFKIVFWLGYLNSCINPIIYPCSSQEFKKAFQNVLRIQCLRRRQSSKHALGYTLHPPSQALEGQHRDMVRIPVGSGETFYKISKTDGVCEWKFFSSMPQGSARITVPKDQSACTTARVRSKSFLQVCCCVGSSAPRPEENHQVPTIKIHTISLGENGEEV
# Outline: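 Rat forebrain membranes; radioligand displacement read by filter-based scintillation counting 1 h after dosing. Primary screen in duplicate at 25 uM; hits (e.g. ≥30% inhibition) rerun as concentration–response to 50 uM max. Fitted versus DMSO.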
# [3] = test system: 5-hydroxytryptamine receptor 2C (pig); experiment: NVS_GPCR_p5HT2C: NovaScreen (NVS) G Protein-Coupled Receptor Assay for pig Serotonin, 5-Hydroxytryptamine Receptor 2C (5HT2C) (AID 2283288)
# Outline: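 Pig choroid plexus membranes; radioligand competitive binding, filter-based scintillation counting, read 1 h after dosing. Primary screen in duplicate at 25 uM; actives then run as concentration series; loss of signal versus DMSO baseline.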
# [4] = target: human Neurokinin, NK2 Receptor, TACR2 (gene 6865) (UniProt P21452); experiment: NVS_GPCR_hNK2: NovaScreen (NVS) G Protein-Coupled Receptor Assay for human Neurokinin, NK2 Receptor (AID 2283278);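 note: actives reduce bound radioligand signal relative to DMSO baseline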
# human Neurokinin, NK2 Receptor, TACR2 (gene 6865), sequence (P21452 whole entry, looked up): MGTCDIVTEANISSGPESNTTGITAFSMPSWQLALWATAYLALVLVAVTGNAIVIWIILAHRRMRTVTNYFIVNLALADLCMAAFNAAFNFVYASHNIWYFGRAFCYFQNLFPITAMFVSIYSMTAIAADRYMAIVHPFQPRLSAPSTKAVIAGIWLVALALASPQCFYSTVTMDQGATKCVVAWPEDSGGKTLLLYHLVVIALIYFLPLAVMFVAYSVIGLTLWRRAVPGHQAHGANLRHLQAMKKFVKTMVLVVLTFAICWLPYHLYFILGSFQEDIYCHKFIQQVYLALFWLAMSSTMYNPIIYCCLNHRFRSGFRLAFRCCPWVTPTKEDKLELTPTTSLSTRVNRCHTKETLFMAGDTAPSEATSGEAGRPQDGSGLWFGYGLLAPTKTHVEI
# Outline: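 Radioligand binding on membranes from CHO cells expressing receptor, filter-based scintillation read 4 h after dosing. Initial duplicate screen at 25 uM, actives in concentration series; loss of signal versus DMSO.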
# [5] = target: human Neurotensin Receptor (NTS), NTSR1 (gene 4923) (UniProt P30989); experiment: NVS_GPCR_hNTS: NovaScreen (NVS) G Protein-Coupled Receptor Assay for human Neurotensin Receptor (NTS) (AID 2283279)
# human Neurotensin Receptor (NTS), NTSR1 (gene 4923), sequence (P30989 whole entry, looked up): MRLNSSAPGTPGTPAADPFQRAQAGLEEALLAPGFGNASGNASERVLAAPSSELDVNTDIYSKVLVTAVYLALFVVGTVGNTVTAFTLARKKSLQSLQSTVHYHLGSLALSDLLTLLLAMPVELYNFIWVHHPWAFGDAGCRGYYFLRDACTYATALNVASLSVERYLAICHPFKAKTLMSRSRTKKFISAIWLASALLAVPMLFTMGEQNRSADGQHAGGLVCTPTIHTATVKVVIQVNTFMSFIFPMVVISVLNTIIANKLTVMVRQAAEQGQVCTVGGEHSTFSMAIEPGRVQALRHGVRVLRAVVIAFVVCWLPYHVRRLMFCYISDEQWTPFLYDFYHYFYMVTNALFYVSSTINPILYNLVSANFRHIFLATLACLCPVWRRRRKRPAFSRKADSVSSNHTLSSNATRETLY
# Outline: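 Radioligand displacement on human NTSR1 protein from CHO cells, cell-free, 1 h, filter-based scintillation counting. Primary screen at 25 uM in duplicate; hits rerun in concentration-response up to 50 uM.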
# [6] = target: human Thromboxane A2 Receptor (TXA2), TBXA2R (gene 6915) (UniProt P21731); experiment: NVS_GPCR_hTXA2: NovaScreen (NVS) G Protein-Coupled Receptor Assay for human Thromboxane A2 Receptor (TXA2) (AID 2283282);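 note: actives reduce bound radioligand signal relative to DMSO baseline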
# human Thromboxane A2 Receptor (TXA2), TBXA2R (gene 6915), sequence (P21731 whole entry, looked up): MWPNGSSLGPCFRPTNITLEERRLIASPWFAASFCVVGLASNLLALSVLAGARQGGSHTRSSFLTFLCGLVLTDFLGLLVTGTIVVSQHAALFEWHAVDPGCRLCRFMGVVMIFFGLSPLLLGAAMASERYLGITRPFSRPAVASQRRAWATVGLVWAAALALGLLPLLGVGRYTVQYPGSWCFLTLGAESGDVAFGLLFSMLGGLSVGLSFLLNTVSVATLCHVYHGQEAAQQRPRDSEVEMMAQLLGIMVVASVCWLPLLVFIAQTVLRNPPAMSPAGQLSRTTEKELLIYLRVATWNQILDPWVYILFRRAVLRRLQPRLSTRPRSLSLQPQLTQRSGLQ
# Outline: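 Biochem binding, human platelets, cell-free; competitive radioligand displacement; 1 h; filter radiodetection. 25 uM duplicate primary, conc. series secondary; DMSO neg. ctrl.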
# [7] = target: mouse Cholecystokinin, CCK1 Receptor (CCKA), Cckar (gene 12425) (UniProt O08786); experiment: NVS_GPCR_mCCKAPeripheral: NovaScreen (NVS) G Protein-Coupled Receptor Assay for mouse Cholecystokinin, CCK1 Receptor (CCKA) (AID 2283285)
# mouse Cholecystokinin, CCK1 Receptor (CCKA), Cckar (gene 12425), sequence (O08786 whole entry, looked up): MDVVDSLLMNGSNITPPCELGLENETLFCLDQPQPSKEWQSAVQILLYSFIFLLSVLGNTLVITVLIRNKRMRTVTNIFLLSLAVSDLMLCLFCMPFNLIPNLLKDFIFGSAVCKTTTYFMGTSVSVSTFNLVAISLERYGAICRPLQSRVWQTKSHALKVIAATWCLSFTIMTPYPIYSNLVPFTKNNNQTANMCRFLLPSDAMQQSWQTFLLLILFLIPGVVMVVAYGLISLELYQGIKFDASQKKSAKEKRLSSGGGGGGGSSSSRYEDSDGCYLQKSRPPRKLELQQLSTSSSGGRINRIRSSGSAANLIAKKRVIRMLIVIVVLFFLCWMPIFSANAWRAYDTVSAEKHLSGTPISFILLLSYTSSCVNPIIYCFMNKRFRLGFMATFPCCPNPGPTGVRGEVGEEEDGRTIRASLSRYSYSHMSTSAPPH
# Outline: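 Radioligand competitive displacement on mouse pancreatic membranes, 2 h incubation; filter-based scintillation counting, loss of signal versus DMSO. Single-concentration screen at 25 uM in duplicate, actives retested in concentration-response up to 50 uM.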
# [8] = target: human Orphanin, Opioid Related Nociceptin Receptor 1 (ORL1), OPRL1 (gene 4987) (UniProt P41146); experiment: NVS_GPCR_hORL1: NovaScreen (NVS) G Protein-Coupled Receptor Assay for human Orphanin, Opioid Related Nociceptin Receptor 1 (ORL1) (AID 2283283)
# human Orphanin, Opioid Related Nociceptin Receptor 1 (ORL1), OPRL1 (gene 4987), sequence (P41146 whole entry, looked up): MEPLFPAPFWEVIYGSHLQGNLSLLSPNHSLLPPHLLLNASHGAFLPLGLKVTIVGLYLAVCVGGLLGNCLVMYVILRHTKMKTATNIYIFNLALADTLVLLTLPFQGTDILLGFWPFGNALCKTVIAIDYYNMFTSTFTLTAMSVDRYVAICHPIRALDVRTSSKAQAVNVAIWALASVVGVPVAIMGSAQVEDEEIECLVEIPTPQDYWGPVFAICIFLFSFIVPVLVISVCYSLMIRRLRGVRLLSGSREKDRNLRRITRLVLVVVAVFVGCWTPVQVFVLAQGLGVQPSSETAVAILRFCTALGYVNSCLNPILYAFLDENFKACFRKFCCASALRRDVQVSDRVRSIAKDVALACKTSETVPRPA
# Outline: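 Filter-based radioligand displacement with receptor extracted from HEK293 cells, read 1 hour after dosing by scintillation counting. Duplicate single-point screen at 25 uM; qualifying chemicals then run in concentration-response to 50 uM, analysed relative to DMSO.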
# [9] = target: rat Serotonin, 5-Hydroxytryptamine Receptor 1 (5HT1), Non-Selective Binding, Htr1a (gene 24473) (UniProt P19327); experiment: NVS_GPCR_r5HT1_NonSelective: NovaScreen (NVS) G Protein-Coupled Receptor Assay for rat Serotonin, 5-Hydroxytryptamine Receptor 1 (5HT1), Non-Selective Binding (AID 2283286)
# rat Serotonin, 5-Hydroxytryptamine Receptor 1 (5HT1), Non-Selective Binding, Htr1a (gene 24473), sequence (P19327 whole entry, looked up): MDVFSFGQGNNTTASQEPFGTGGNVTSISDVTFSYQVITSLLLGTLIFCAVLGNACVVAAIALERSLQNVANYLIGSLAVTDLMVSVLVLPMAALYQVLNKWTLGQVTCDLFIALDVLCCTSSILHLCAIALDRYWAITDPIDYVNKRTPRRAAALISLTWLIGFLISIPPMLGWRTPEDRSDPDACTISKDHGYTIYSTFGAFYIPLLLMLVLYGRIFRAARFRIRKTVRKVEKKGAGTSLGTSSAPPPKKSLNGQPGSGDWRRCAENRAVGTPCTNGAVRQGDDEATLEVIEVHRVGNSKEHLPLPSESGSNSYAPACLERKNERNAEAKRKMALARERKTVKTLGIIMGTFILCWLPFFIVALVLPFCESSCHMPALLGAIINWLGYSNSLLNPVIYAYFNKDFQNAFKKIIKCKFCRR
# Outline: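 Rat cortical membranes, radioligand displacement, 1 h incubation, read by filter scintillation. Primary screen in duplicate at 25 uM. Hits (e.g. ≥30% inhibition) went to concentration-response up to 50 uM, fitted as loss of binding versus DMSO.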
# [10] = test system: rabbit Platelet Activating Factor Receptor (PAF), gene 100354046; experiment: NVS_GPCR_rabPAF: NovaScreen (NVS) G Protein-Coupled Receptor Assay for rabbit Platelet Activating Factor Receptor (PAF) (AID 2283287)
# Outline: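 Rabbit platelet membrane preparation; radioligand displacement read by filter-based scintillation counting 1 h after dosing, loss of signal versus DMSO. Primary screen in duplicate at 25 uM, actives followed up in concentration series.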
compound,measurement,setting,value
c1ccc(C[n+]2cccc3ccccc32)cc1,outcome,[1],inactive
same,AC50,[2],11.7 µM (active)
CC(C)(C)c1cc(/C=C2\SC(N)=NC2=O)cc(C(C)(C)C)c1O,outcome,[3],inactive
CC1(C)NC(=O)N(c2ccc([N+](=O)[O-])c(C(F)(F)F)c2)C1=O,outcome,[4],inactive
CCCC(=O)OCCC(C)C,AC50,[5],15 µM (active)
CN(C[C@@H](CC[N+]12CCC(C3CCCCC3)(CC1)CC2)c1ccc(Cl)c(Cl)c1)C(=O)c1cc(C(F)(F)F)cc(C(F)(F)F)c1,AC50,[4],0.0311 µM (active)
same,AC50,[6],25 µM (active)
same,AC50,[3],25 µM (active)
Cc1cc2c(cc1C(F)(F)F)N(C(=O)Nc1ccc(Oc3cccnc3C)nc1)CC2,AC50,[7],13.3 µM (active)
same,AC50,[3],0.00211 µM (active)
CC/C(=C(/CC)c1ccc(O)cc1)c1ccc(O)cc1,AC50,[6],15.3 µM (active)
same,AC50,[8],11.4 µM (active)
same,AC50,[7],12.5 µM (active)
same,AC50,[3],22.1 µM (active)
same,outcome,[2],inactive
CN(C)C(=O)C1(N2CCCCC2)CCN(CC[C@@]2(c3ccc(Cl)c(Cl)c3)CN(C(=O)c3ccccc3)CCO2)CC1,outcome,[4],inactive
same,AC50,[8],4.88 µM (active)
same,AC50,[7],3.99 µM (active)
same,outcome,[9],inactive
same,AC50,[3],1.18 µM (active)
Clc1ccccc1C(c1ccccc1)(c1ccccc1)n1ccnc1,AC50,[10],0.621 µM (active)
O=c1ccc2ccccc2o1,outcome,[3],inactive
CC(C)(C)c1csc(-c2cc3cc(OCc4ccccc4CC(=O)O)ccc3o2)n1,outcome,[7],inactive
O=C1c2ccccc2C(=O)N1CCc1noc(-c2ccc(CN3CCCCCC3)s2)n1,AC50,[4],12.3 µM (active)
same,AC50,[10],3.11 µM (active)
same,AC50,[2],9.19 µM (active)
CCN(Cc1cccc(S(=O)(=O)O)c1)c1ccc(C(=C2C=CC(=[N+](CC)Cc3cccc(S(=O)(=O)O)c3)C=C2)c2ccccc2S(=O)(=O)[O-])cc1,AC50,[6],8.17 µM (active)
